# Among all 5,500 compounds or so, about 2,000 (36%) were called active. Not shown: some 18% with an inconclusive outcome. Some of the results follow. A number with no mark means an inactive call. Cut-off read from the data, not from the text of the source: active = normalized growth mostly below about 0.91 (no sharp cut-off); inconclusive = no clear call, values can overlap the other calls; inactive = mostly above about 0.92.
# Assay: chemical genetic growth profiling, strain panel (AID 1159580);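 note: tested at 20 µM; growth read once vehicle control cultures reached saturation at 30 °C; 1 = growth at the plate median or of vehicle wells; lower values mean less growth of the strain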
# Settings: S. cerevisiae deletion strains, growth OD
structure (smiles),measurement,setting,value
COc1cc(CC/C(C)=N\O)ccc1OCc1ccc(Cl)c(Cl)c1,normalized growth,"locus YAR019C, strain CDC15, active compounds read low",0.973
same,normalized growth,"locus YBL105C, strain PKC1, active compounds read low",0.964
same,normalized growth,"locus YBR135W, strain CKS1, active compounds read low",0.97
same,normalized growth,"locus YBR136W, strain MEC1, active compounds read low",0.96
same,normalized growth,"locus YBR160W, strain CDC28, active compounds read low",0.975
same,normalized growth,"locus YDL017W, strain CDC7, active compounds read low",0.963
same,normalized growth,"locus YDL028C, strain MPS1, active compounds read low",0.959
same,normalized growth,"locus YDL101C, strain DUN1, active compounds read low",0.975
same,normalized growth,"locus YDL108W, strain KIN28, active compounds read low",0.947
same,normalized growth,"locus YDL132W, strain cdc53, active compounds read low",0.983
same,normalized growth,"locus YDL214C, strain PRR2, active compounds read low",0.818
same,normalized growth,"locus YDR052C, strain DBF4, active compounds read low",0.971
same,normalized growth,"locus YDR054C, strain cdc34, active compounds read low",0.968
same,normalized growth,"locus YDR226W, strain ADK1, active compounds read low",0.973
same,normalized growth,"locus YDR477W, strain SNF1, active compounds read low",0.868
same,normalized growth,"locus YER123W, strain YCK3, active compounds read low",0.767
same,normalized growth,"locus YER133W, strain GLC7, active compounds read low",0.864
same,normalized growth,"locus YFL009W, strain cdc4, active compounds read low",0.968
same,normalized growth,"locus YFL029C, strain CAK1, active compounds read low",0.968
same,normalized growth,"locus YFR003C, strain YPI1, active compounds read low",0.968
same,normalized growth,"locus YFR019W, strain FAB1, active compounds read low",0.808
same,normalized growth,"locus YFR028C, strain CDC14, active compounds read low",0.983
same,normalized growth,"locus YGR040W, strain KSS1, active compounds read low",0.862
same,normalized growth,"locus YGR052W, strain FMP48, active compounds read low",0.881
same,normalized growth,"locus YGR092W, strain DBF2, active compounds read low",0.824
same,normalized growth,"locus YHR030C, strain SLT2, active compounds read low",0.831 (active)
same,normalized growth,"locus YHR079C, strain IRE1, active compounds read low",0.871
same,normalized growth,"locus YHR082C, strain KSP1, active compounds read low",0.883
same,normalized growth,"locus YHR205W, strain SCH9, active compounds read low",0.869
same,normalized growth,"locus YIL147C, strain SLN1, active compounds read low",0.962
same,normalized growth,"locus YJL095W, strain BCK1, active compounds read low",0.849
same,normalized growth,"locus YJL128C, strain PBS2, active compounds read low",0.916
same,normalized growth,"locus YJL157C, strain FAR1, active compounds read low",0.823
same,normalized growth,"locus YJR016C, strain ILV3, active compounds read low",0.969
same,normalized growth,"locus YJR066W, strain TOR1 (second series), active compounds read low",0.786
same,normalized growth,"locus YJR066W, strain TOR1, active compounds read low",0.867
same,normalized growth,"locus YKL048C, strain ELM1, active compounds read low",0.934
same,normalized growth,"locus YKL067W, strain YNK1, active compounds read low",0.865
same,normalized growth,"locus YKL101W, strain HSL1, active compounds read low",0.852
same,normalized growth,"locus YKL193C, strain SDS22, active compounds read low",0.968
same,normalized growth,"locus YKL203C, strain TOR2, active compounds read low",0.932
same,normalized growth,"locus YLR113W, strain HOG1, active compounds read low",0.816 (active)
same,normalized growth,"locus YLR133W, strain CKI1, active compounds read low",0.875
same,normalized growth,"locus YLR403W, strain SFP1, active compounds read low",0.865
same,normalized growth,"locus YML070W, strain DAK1, active compounds read low",0.82
same,normalized growth,"locus YMR001C, strain CDC5, active compounds read low",0.967
same,normalized growth,"locus YMR205C, strain PFK2 (second series), active compounds read low",0.877
same,normalized growth,"locus YMR277W, strain FCP1, active compounds read low",0.968
same,normalized growth,"locus YNL006W, strain LST8, active compounds read low",0.975
same,normalized growth,"locus YNL020C, strain ARK1, active compounds read low",0.851
same,normalized growth,"locus YNL161W, strain CBK1, active compounds read low",0.973
same,normalized growth,"locus YNL183C, strain NPR1, active compounds read low",0.885
same,normalized growth,"locus YNL207W, strain RIO2, active compounds read low",0.965
same,normalized growth,"locus YNL222W, strain SSU72, active compounds read low",0.969
same,normalized growth,"locus YNL307C, strain MCK1 (second series), active compounds read low",0.845
same,normalized growth,"locus YOL078W, strain AVO1, active compounds read low",0.978
same,normalized growth,"locus YOL136C, strain PFK27, active compounds read low",0.84
same,normalized growth,"locus YOR061W, strain CKA2, active compounds read low",0.818
same,normalized growth,"locus YOR119C, strain RIO1, active compounds read low",0.931
same,normalized growth,"locus YOR231W, strain MKK1, active compounds read low",0.842
same,normalized growth,"locus YOR329C, strain SCD5, active compounds read low",0.972
same,normalized growth,"locus YPL031C, strain PHO85, active compounds read low",0.858
same,normalized growth,"locus YPL153C, strain RAD53, active compounds read low",0.833
same,normalized growth,"locus YPL204W, strain HRR25, active compounds read low",0.873
same,normalized growth,"locus YPL209C, strain IPL1, active compounds read low",0.968
same,normalized growth,"locus YPL256C, strain CLN2, active compounds read low",0.893
same,normalized growth,"locus YPR025C, strain CCL1, active compounds read low",0.98
same,normalized growth,"locus YPR106W, strain ISR1, active compounds read low",0.968
same,normalized growth,"locus YPR111W, strain DBF20, active compounds read low",0.962
same,normalized growth,"strain NNK1, active compounds read low",0.953
same,normalized growth,"strain TSCII, active compounds read low",0.97

# — PubChem BioAssay AID1159580 (chemical genetic matrix, 2015)
